# Several values for one entry are separate records, joined by “and”; a condition that tells them apart may be missing. Identical values can stand only once. Some compounds were tested as several samples or in several runs, with calls that do not always agree. Activity calls are given as the source filed them. How the source made its calls: active means hit-call score of the fitted dose curve at least 0.9, where 1 is the maximum; inactive means score below 0.9.
# Key:
# [1] = APR_HepG2_CellLoss_72hr: Apredica 72-hour HepG2 Assay for Cell Loss (AID 2282915); conditions: high-content imaging
# Summary of the method: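 HepG2 cells exposed 72 h to compound at 0.39–200 uM (10 concentrations, duplicate) in 0.5% DMSO. Fixed with 3.7% formaldehyde and Hoechst 33342-stained. Imaged at 20x; nuclear count gives cell number, fitted bidirectionally versus DMSO.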
# [2] = APR_HepG2_P-H2AX_72hr: Apredica 72-hour HepG2 Assay for H2AX Phosphorylation (AID 2282916); conditions: imaging, actives raise or lower the signal;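 further: phospho-histone H2A.x immunostain intensity per cell marking DNA damage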
# Summary of the method: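 HepG2 cells treated 72 h at 0.39–200 uM, 0.5% DMSO final, duplicates. Formaldehyde-fixed, Triton-permeabilised, immunostained for phospho-H2A.x with Hoechst; fluorescence imaged at 20x, bidirectional fit versus DMSO.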
# [3] = APR_HepG2_MitoMembPot_72hr: Apredica 72-hour HepG2 Assay for Mitochondrial Membrane Potential (AID 2282917); conditions: imaging, actives raise or lower the signal
# Summary of the method: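 HepG2 cells dosed 72 hr with compound at 0.39–200 uM in duplicate, 0.5% v/v DMSO final. Mitochondria stained with 250 nM MitoTracker Red CMXRos for 30 min before formaldehyde fixation, imaged by high-content fluorescence; bidirectional fit versus DMSO.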
# [4] = APR_HepG2_MitoticArrest_72hr: Apredica 72-hour HepG2 Assay for Mitotic Arrest (AID 2282918); conditions: high-content imaging, actives raise or lower the signal
# Summary of the method: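 Mitotic arrest in HepG2 is scored from phospho-histone H3 staining after 72 hr dosing across 0.39–200 uM, with DMSO at 0.5% v/v. Nuclei are identified by Hoechst 33342 and fluorescence intensity is quantified per cell.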
# [5] = APR_HepG2_MicrotubuleCSK_72hr: Apredica 72-hour HepG2 Assay for Microtubule CSK Stabilty (AID 2282919); conditions: HepG2 microtubule cytoskeleton, high-content imaging, actives raise or lower the signal
# Summary of the method: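 HepG2 cells were exposed 72 hr to compound at 0.39–200 uM in duplicate (0.5% DMSO final), then fixed and permeabilized. Alpha-tubulin immunofluorescence was imaged by high-content microscopy, with bidirectional fitting against DMSO and taxol as positive control.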
# [6] = APR_HepG2_P-H2AX_24hr: Apredica 24-hour HepG2 Assay for H2AX Phosphorylation (AID 2282920); conditions: high-content imaging, actives raise or lower the signal
# Summary of the method: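 Signal comes from a FITC-labeled secondary detecting phospho-histone H2A.x in fixed HepG2 cells, quantified by automated imaging at 20x. Dosing ran 24 hr across 0.39–200 uM with 0.5% v/v DMSO.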
# [7] = APR_HepG2_StressKinase_72hr: Apredica 72-hour HepG2 Assay for Stress Kinase (AID 2282921); conditions: HepG2 stress kinase (phospho-c-Jun) imaging, actives raise or lower the signal
# Summary of the method: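 HepG2 cells treated 72 hr with 0.39–200 uM compound, 0.5% v/v DMSO, duplicate wells. After formaldehyde fixation and Triton permeabilization, stained with anti-phospho-c-Jun (1:500) and Cy3 secondary, imaged at 20x. Fitted in both directions against DMSO.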
# [8] = APR_HepG2_StressKinase_24hr: Apredica 24-hour HepG2 Assay for Stress Kinase (AID 2282922); conditions: HepG2 stress kinase (phospho-c-Jun) imaging, actives raise or lower the signal
# Summary of the method: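 HepG2 cells exposed 24 h to 0.39–200 uM compound in duplicate (0.5% v/v DMSO final). Cells fixed in 3.7% formaldehyde, permeabilized and immunostained for phospho-c-Jun; read by high-content fluorescence imaging, fitted bidirectionally against DMSO.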
# [9] = APR_HepG2_p53Act_72hr: Apredica 72-hour HepG2 Assay for p53 Activation (AID 2282923); conditions: high-content imaging, actives raise or lower the signal;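 further: average cellular p53 protein immunofluorescence intensity in HepG2 cells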
# Summary of the method: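 HepG2 cells exposed 72 h to 0.39–200 uM in 0.5% DMSO, duplicates. Fixed, permeabilized cells immunostained for p53 (Cy5) with Hoechst; imaged at 20x, fluorescence analyzed bidirectionally against DMSO.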
# [10] = APR_HepG2_MitoMass_72hr: Apredica 72-hour HepG2 Assay for Mitochondrial Mass (AID 2282924); conditions: high-content imaging, actives raise or lower the signal;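 further: MitoTracker Red CMXRos stain intensity per cell imaged as mitochondrial mass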
# Summary of the method: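 HepG2 cells dosed 72 hr at 0.39–200 uM (0.5% DMSO), in duplicate. MitoTracker Red CMXRos 250 nM loaded 30 min before formaldehyde fixation; high-content fluorescence imaging, bidirectional fit versus DMSO.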
# [11] = ATG_CRE_CIS: Attagene CIS-FACTORIAL HepG2 Assay for human cAMP Responsive Element (CRE) binding protein 3 (AID 2282926); conditions: HepG2 CRE cis-reporter, Attagene multiplexed mRNA; actives raise or lower the signal
# Summary of the method: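 We dosed HepG2 cells bearing multiple cis-promoter reporter units for 24 h and measured reporter mRNA by RT-PCR with capillary electrophoresis detection. Bidirectional concentration-response fitting used DMSO as negative control.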
# [12] = molecular target: CCAAT/enhancer-binding protein beta (Homo sapiens) (UniProt P17676); test: ATG_C_EBP_CIS: Attagene CIS-FACTORIAL HepG2 Assay for human CCAAT/Enhancer Binding Protein (C/EBP) beta (AID 2282927); conditions: HepG2 Attagene cis-factorial transcription factor reporter; actives raise or lower the signal
# Chain of CCAAT/enhancer-binding protein beta (Homo sapiens) (P17676 whole entry, looked up): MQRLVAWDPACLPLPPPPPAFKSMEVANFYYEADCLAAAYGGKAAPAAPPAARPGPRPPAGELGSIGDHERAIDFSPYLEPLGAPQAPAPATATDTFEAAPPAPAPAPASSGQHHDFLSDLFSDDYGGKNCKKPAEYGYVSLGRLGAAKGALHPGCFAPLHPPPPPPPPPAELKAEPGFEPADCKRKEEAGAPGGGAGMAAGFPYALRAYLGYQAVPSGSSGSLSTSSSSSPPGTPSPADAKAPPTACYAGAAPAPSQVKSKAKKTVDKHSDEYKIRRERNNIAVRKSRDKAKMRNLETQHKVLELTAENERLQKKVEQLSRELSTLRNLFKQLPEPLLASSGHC
# Summary of the method: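 HepG2 transiently transfected with multiplexed reporter units under cis-regulatory promoters reporting endogenous C/EBPb activity. After 24 h exposure, reporter mRNA assayed by RT-PCR, fluorescent labelling, HpaI digestion and capillary electrophoresis; bidirectional fitting versus DMSO.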
# [13] = ATG_DR4_LXR_CIS: Attagene CIS-FACTORIAL HepG2 Assay for human Liver X Receptor (LXR), DR4 submotif (AID 2282929); conditions: HepG2 Attagene DR4 cis-reporter, mRNA transcription; actives raise or lower the signal
# Summary of the method: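 The endpoint is DR4-element-driven reporter transcripts after 24 h chemical exposure of transfected HepG2 cells. These were measured via RT-PCR and capillary electrophoresis, and gain or loss of signal was fitted relative to DMSO controls.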
# [14] = molecular target: Aryl hydrocarbon receptor (Homo sapiens) (UniProt P35869); test: ATG_Ahr_CIS: Attagene CIS-FACTORIAL HepG2 Assay for human Aryl Hydrocarbon Receptor (Ahr) (AID 2282930); conditions: HepG2 AhR cis-factorial reporter transcription; actives raise or lower the signal
# Chain of Aryl hydrocarbon receptor (Homo sapiens) (P35869 whole entry, looked up): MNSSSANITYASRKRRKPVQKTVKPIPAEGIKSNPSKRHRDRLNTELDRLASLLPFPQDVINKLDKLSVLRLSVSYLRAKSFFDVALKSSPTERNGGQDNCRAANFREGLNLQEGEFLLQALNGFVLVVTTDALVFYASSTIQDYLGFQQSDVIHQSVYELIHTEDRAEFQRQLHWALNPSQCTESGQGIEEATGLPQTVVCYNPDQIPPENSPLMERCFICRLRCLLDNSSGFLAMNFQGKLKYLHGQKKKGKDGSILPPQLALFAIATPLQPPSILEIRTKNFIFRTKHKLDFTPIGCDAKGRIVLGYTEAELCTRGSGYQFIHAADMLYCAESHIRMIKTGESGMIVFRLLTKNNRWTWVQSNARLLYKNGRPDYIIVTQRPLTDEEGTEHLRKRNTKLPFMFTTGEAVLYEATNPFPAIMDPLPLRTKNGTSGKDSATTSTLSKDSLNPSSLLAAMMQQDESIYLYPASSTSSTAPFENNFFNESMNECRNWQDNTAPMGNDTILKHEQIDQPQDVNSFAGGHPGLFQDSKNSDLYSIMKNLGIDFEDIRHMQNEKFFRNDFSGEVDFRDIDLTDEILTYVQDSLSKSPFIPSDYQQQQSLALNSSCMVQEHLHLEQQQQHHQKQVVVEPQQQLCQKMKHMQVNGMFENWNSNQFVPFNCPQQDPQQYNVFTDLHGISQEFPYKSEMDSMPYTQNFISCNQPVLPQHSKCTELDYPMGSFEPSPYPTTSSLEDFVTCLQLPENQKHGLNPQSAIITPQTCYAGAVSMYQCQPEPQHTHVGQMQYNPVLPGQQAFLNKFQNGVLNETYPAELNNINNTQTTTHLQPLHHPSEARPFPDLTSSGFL
# Summary of the method: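 HepG2 cells transiently transfected with cis-element-driven multiplexed reporter units; endogenous AhR activity read as reporter mRNA 24 h after dosing, via RT-PCR, 6-FAM labelling, HpaI digestion and capillary electrophoresis. Bidirectional fit relative to DMSO.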
# [15] = ATG_AP_1_CIS: Attagene CIS-FACTORIAL HepG2 Assay for human Activator Protein 1 (AP-1) (AID 2282931); conditions: HepG2 Attagene cis-factorial AP-1 reporter mRNA; actives raise or lower the signal
# Summary of the method: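 Readout is reporter transcript level from endogenous transcription factor activity, quantified by RT-PCR with fluorescent primer extension and capillary electrophoresis. Transiently transfected HepG2 cells, 24 h exposure. Curves fitted both directions versus DMSO.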
# [16] = ATG_AP_2_CIS: Attagene CIS-FACTORIAL HepG2 Assay for human Activator Protein 2 (AP-2) (AID 2282932); conditions: HepG2 AP-2 cis-reporter, Attagene transcription factor profiling; actives raise or lower the signal
# Summary of the method: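 HepG2 cells transiently transfected with cis-element reporter units and exposed for 24 h. Reporter mRNA measured by RT-PCR, FAM labelling, HpaI digestion and capillary electrophoresis. Changes in either direction fitted relative to DMSO.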
# [17] = ATG_BRE_CIS: Attagene CIS-FACTORIAL HepG2 Assay for human Bone Morphogenetic Protein (BMP) Response Element (BRE) (AID 2282933); conditions: HepG2 BMP response element reporter, Attagene transcription factor profiling; actives raise or lower the signal
# Summary of the method: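 Gain- or loss-of-signal was derived by bidirectional fitting against DMSO controls. The signal came from reporter mRNA, measured by RT-PCR and capillary electrophoresis, in HepG2 cells transiently carrying multiple reporter units and dosed for 24 h.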
# [18] = molecular target: Retinoic acid receptor alpha (Homo sapiens) (UniProt P10276); test: ATG_DR5_RAR_CIS: Attagene CIS-FACTORIAL HepG2 Assay for human Retinoic Acid Receptor Alpha (RARE), DR5 submotif (AID 2282934); conditions: HepG2 Attagene cis-factorial RARE DR5 reporter, mRNA; actives raise or lower the signal;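 on AC50: reporter responds to endogenous RAR alpha beta and gamma in HepG2 not RARA alone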
# Chain of Retinoic acid receptor alpha (Homo sapiens) (P10276 whole entry, looked up): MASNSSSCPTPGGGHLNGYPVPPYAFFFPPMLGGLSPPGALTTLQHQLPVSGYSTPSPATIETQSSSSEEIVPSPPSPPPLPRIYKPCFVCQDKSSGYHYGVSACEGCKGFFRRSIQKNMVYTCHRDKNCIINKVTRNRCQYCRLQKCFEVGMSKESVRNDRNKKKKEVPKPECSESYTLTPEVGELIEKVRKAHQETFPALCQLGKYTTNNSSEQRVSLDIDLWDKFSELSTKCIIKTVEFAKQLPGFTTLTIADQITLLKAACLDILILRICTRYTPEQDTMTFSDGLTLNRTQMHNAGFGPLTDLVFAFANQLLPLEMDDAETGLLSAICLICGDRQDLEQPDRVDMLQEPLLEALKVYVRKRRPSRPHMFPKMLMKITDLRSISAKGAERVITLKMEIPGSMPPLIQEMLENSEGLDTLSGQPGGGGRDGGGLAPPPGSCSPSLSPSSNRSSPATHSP
# Summary of the method: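 HepG2 cells transiently transfected with multiplexed reporter units; DR5 cis-element drives reporter through endogenous transcription factors. After 24 h dosing, reporter mRNA quantified by RT-PCR, fluorescent labeling, HpaI digestion and capillary electrophoresis; bidirectional fitting versus DMSO.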
# [19] = ATG_CMV_CIS: Attagene CIS-FACTORIAL HepG2 Assay for human CMV (Internal Marker) (AID 2282928); conditions: HepG2 CMV promoter reporter, transcription factor profiling; actives raise or lower the signal;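 further: endpoint acts as a background internal control marker rather than a target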
# Summary of the method: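 HepG2 cells transiently transfected with multiple cis-regulated reporter units; 24 h compound exposure. Reporter mRNA quantified by RT-PCR, 6-FAM primer-extension labeling, HpaI digestion and capillary electrophoresis; bidirectional fitting against DMSO baseline.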
compound,measurement,setting,value
NC(=O)N1C(=O)C(C(=O)c2cc(Cl)cs2)c2cc(F)c(Cl)cc21 (configuration not stated),AC50,[1],62.7 µM (active)
same,AC50,[2],64.7 µM (active)
same,outcome,[3],inactive
same,AC50,[4],47.7 µM (active)
same,AC50,[5],39.2 µM (active)
same,AC50,[6],99.8 µM (active)
same,AC50,[7],67.4 µM (active)
same,outcome,[8],inactive
same,AC50,[9],59 µM (active)
same,AC50,[10],54.4 µM (active)
same,outcome,[11],inactive
same,outcome,[12],inactive
same,outcome,[13],inactive
same,outcome,[14],inactive
same,outcome,[15],inactive
same,outcome,[16],inactive
same,outcome,[17],inactive
same,outcome,[18],inactive
CC[C@H](c1ccc(O)cc1)[C@@H](CC)c1ccc(O)cc1,outcome,[1],inactive
same,outcome,[2],inactive
same,outcome,[3],inactive
same,outcome,[4],inactive
same,outcome,[5],inactive
same,outcome,[6],inactive
same,outcome,[7],inactive
same,outcome,[8],inactive
same,outcome,[9],inactive
same,outcome,[10],inactive
same,outcome,[11],inactive
same,outcome,[12],inactive
same,AC50,[19],12.5 µM (active) and 11.1 µM (active) and 7.79 µM (active)
same,AC50,[13],11.1 µM (active) and 11 µM (active)
same,outcome,[13],inactive
same,outcome,[14],inactive
same,AC50,[15],11.1 µM (active) and 7.83 µM (active) and 9.21 µM (active)
same,outcome,[16],inactive
same,outcome,[17],inactive
ClC1=C(Cl)C(Cl)(Cl)C(Cl)=C1Cl,outcome,[1],inactive
same,outcome,[2],inactive
same,outcome,[3],inactive
same,outcome,[4],inactive
same,outcome,[5],inactive
same,outcome,[6],inactive
same,outcome,[7],inactive
same,outcome,[8],inactive
same,outcome,[9],inactive
same,outcome,[10],inactive
same,AC50,[11],11.9 µM (active)
same,outcome,[11],inactive
same,AC50,[12],16.9 µM (active)
same,outcome,[12],inactive
same,AC50,[19],11.1 µM (active)
same,outcome,[19],inactive
same,AC50,[13],6.59 µM (active)
same,outcome,[13],inactive
same,AC50,[14],8.81 µM (active)
same,outcome,[14],inactive
same,outcome,[15],inactive
same,outcome,[16],inactive
same,outcome,[17],inactive
same,AC50,[18],21.4 µM (active)
same,outcome,[18],inactive
